HP1b chromo inh: blocks HP1-beta chromodomain binding to methylated histone tails; Potency, µM (titrated, usually from 114 µM), for the others: top-dose activity change, negative = inhibition, actives largely listed as inhibitors; P83916; hit rate 0.56% among 390,000; AID 540317; AlphaScreen HP1-beta / biotin-H3K9me3 peptide binding; note: nearly all actives have a fitted effect of over 70% in size
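Compound inhibition of the preformed complex between 50 nM HP1-beta and 50 nM biotinylated H3K9me3 peptide was read by AlphaScreen. Buffer was PBS pH 7.4 with 0.01% Tween-20. Incubations ran 30 min at room temperature, with 10 ug/mL donor/acceptor beads.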
G9a block: G9a (human) methyltransferase inhibition; G9a H3K9 monomethylation, AlphaScreen, 2 h; Potency, µM (doses to about 102 µM), for inactives: top-dose activity, negative = inhibition, most hits filed as inhibitors; hit rate 8.8% among 350,000; AID 504332; note: % is set by controls: 0 for no effect and ±100 for the full control effect; nearly all actives have a fitted effect of over 75% in size
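Methyltransferase reactions run at room temperature for 2 h (20 nM enzyme, 500 nM biotin-H3K9 peptide, 20 uM SAM) after a 15 min compound preincubation; product detected by AlphaScreen beads and anti-H3K9me1 antibody.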
BAZ2B inh: inhibitors of human BAZ2B bromodomain; AlphaScreen BAZ2B-H3K14Ac peptide displacement; Q9UIF8; Potency, µM (highest dose often 114 µM), inactives show at the highest dose activity change, negative = inhibition, actives largely listed as inhibitors; AID 504333; hit rate 4.4% among 360,000; note: % is set by controls: 0 for no effect and ±100 for the full control effect; nearly all actives have a fitted effect of over 60% in size
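Complex of BAZ2B and biotin-H3K14Ac (50 nM apiece) forms over 30 min at RT, then faces library compounds up to 110 uM for another 30 min; AlphaScreen beads added, 20 min dark incubation, luminescence read.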
ALOX12 inh: blocks human arachidonate 12S-lipoxygenase; purified 12hLO, xylenol orange hydroperoxide absorbance; hit rate 1.1% among 580,000; Potency, µM (top dose mostly 108 µM), inactives show at the top dose activity change, negative = inhibition, usual class: inhibitors; P18054; note: % is set by controls: 0 for no effect and ±100 for the full control effect
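Purified human 12hLO (150 nM final) in 25 mM Hepes, 0.01% Triton X-100, pH 7.0 was preincubated 15 min at room temperature with compound. Then 40 uM arachidonic acid was added, 30 min. Hydroperoxide was read by Fe-XO absorbance ratio 573/405 nm.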
JMJD2A Tudor inh: inhibitors of human JMJD2A Tudor domain | O75164 | AlphaScreen JMJD2A-Tudor / H3K4me3 peptide binding | hit rate 4.4% among 390,000 | Potency, µM (highest dose often 114 µM), for inactives: at the highest dose activity change, negative = inhibition, hits mostly inhibitors | AID 504339; note: % is set by controls: 0 for no effect and ±100 for the full control effect; nearly all actives have a fitted effect of over 50% in size
Target sequence (O75164 whole entry, looked up, the tested form may be a part): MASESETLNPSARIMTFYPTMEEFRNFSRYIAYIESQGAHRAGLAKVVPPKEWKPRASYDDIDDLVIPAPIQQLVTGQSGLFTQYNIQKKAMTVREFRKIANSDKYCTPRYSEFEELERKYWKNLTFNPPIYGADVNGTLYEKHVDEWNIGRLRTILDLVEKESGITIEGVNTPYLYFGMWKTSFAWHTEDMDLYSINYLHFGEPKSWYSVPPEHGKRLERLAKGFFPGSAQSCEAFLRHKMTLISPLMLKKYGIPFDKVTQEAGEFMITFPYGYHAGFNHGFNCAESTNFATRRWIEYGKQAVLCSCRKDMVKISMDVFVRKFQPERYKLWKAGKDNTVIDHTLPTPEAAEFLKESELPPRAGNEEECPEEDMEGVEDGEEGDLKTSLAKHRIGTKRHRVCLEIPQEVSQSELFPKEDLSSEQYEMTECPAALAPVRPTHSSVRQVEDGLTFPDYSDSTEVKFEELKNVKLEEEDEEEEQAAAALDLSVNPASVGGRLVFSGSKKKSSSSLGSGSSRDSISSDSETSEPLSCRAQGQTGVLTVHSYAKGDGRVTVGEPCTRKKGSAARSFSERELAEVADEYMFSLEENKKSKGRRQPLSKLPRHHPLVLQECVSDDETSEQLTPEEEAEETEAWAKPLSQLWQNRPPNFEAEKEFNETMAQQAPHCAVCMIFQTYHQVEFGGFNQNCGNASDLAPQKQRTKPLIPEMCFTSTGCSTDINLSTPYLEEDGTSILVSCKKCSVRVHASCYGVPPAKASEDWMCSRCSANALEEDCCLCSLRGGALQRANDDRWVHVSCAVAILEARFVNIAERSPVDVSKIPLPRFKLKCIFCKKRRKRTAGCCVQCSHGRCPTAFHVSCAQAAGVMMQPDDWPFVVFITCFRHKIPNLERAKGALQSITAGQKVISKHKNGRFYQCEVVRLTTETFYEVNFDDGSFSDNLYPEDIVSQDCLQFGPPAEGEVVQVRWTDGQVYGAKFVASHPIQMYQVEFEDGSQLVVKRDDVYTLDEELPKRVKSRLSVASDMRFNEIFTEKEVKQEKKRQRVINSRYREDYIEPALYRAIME
Sfp inh: Sfp phosphopantetheinyl transferase inhibition; Biochemical Sfp PPTase activity, qHTS; Q9F4F7; hit rate 3.5% among 310,000; Potency, µM, for inactives: largest response in the series, negative = inhibition, hits mostly inhibitors; AID 1490;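 note: the enzyme is Sfp with the accession as filed and its product quenches rhodamine fluorescence; 0% = enzyme reaction without inhibitor and -100% = no enzyme wells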
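Fluorescence-quenching assay with 15 nM Sfp, 5 uM rhodamine-CoA and 12.5 uM BHQ-2-labelled ybbR peptide in pH 7.6 Hepes/MgCl2 buffer. Enzyme was pre-incubated with compound for 15 min at room temperature. Rate was taken from the 30-min fluorescence change (525/598 nm).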
The depositor's hits bear a star; ? = inconclusive; . = not tested or not shown; [ ] = remark or other dose. Hits are enriched below; roughly 8.7% of the tested compounds scored in any of these assays. Calls come from the whole dose curve; as a rule, active = well fitted curve in the direction sought with a large enough effect; inconclusive = small, poorly fitted or top-dose-only effect, or another doubt; inactive = no such curve, though single readings can be large; an effect the other way counts as inactive or inconclusive. Potency is the fitted concentration of half-maximal effect.

SMILES | HP1b chromo inh | G9a block | BAZ2B inh | ALOX12 inh | JMJD2A Tudor inh | Sfp inh
COc1ccccc1N(C)S(=O)(=O)c1ccc(C(=O)N(CC(N)=O)C(C)C)cc1 | 30% | -5% | 89µM* | 25% | -10% | 4%
CC1CCN(Cc2ccc(CNC(=O)c3cnn(-c4ccccc4)c3)cc2)CC1 | . | . | . | 18% | . | .
Cc1cccc(OCCN)c1 | . | . | . | 7% | . | .
Fc1ccc(Cl)cc1/C=N/n1cnnc1SCc1ccccc1 | 9% | -28% | -31% | -36% | -21% | 17%
O=C1CC(C(=O)O)C2(CCN(c3ncc(C(=O)O)cc3Cl)CC2)N1 (stereo not drawn) | . | . | . | 55% | . | .
Cc1ccc(C(=O)N2CCC(CCC(=O)O)CC2)cc1 | . | . | . | 17% | . | .
O=C(CSc1ccc2c(c1)OCCCO2)Nc1ccc2c(c1)CCC2 | . | . | . | -10% | . | .
COc1cc(-c2noc(-c3ccccc3C(=O)NCc3ccco3)n2)cc(OC)c1OC | -4% | 40µM* | -24% | 10% | -16% | 20%
O=C(O)CC(C(=O)O)c1ccccc1 (stereo not drawn) | . | . | . | -31% | . | .
CCOc1cc(/C=C2/C(=N)N3C(=NC2=O)SN=C3S(=O)(=O)C(C)C)ccc1OC(=O)c1ccco1 | -5% | 35µM* | -35% | ? | -25% | -11%
CN(C)/C=N/c1nc(Sc2ccc(C(F)(F)F)cc2[N+](=O)[O-])n[nH]1 | 11% | -1% | -2% | 436% | -10% | 13%
CCOc1cc(=O)n2c(c1C(=O)Nc1ccc3c(c1)OCO3)CCCC2 | . | . | . | 17% | . | .
CC(C)Nc1nc(-c2ccccn2)nc(-c2ccccc2)c1C#N | 2% | 5% | -5% | 1% | -14% | 14%
COC(=O)c1ccc2nc(NC(=O)COC(=O)CSc3nc(C)cc(C)n3)sc2c1 | 30% | 13µM* | ? | -19% | -6% | -17%
O=C(COC(=O)c1cnccn1)N=c1sccn1Cc1ccccc1Cl | 14% | 56µM* | 0% | 0% | -18% | .
CCOc1ccc(Br)cc1S(=O)(=O)N1CCC(C(N)=O)CC1 | 15% | -4% | -8% | -18% | -8% | 13%
CCOc1ccccc1C=NN1CCCCCC1 | ? | . | . | ? | 45µM* | .
COc1ccc(C(=O)NC2Cc3ccccc3C2)cc1 | . | . | . | -15% | . | .
COc1cccc(CNC(=O)[C@@H]2C[C@@H](O)CN2C2CCN(C(=O)C3CCCC3)CC2)c1 | . | . | . | 9% | . | .
Cn1c(=O)c2cc(S(=O)(=O)NC(C(=O)Nc3cccc(F)c3)c3ccccc3)ccc2n(C)c1=O (stereo not drawn) | 44% | 18µM* | -14% | 10%[57.4 µM] | -13% | 9%
Cc1cc(C)c(S(=O)(=O)/N=C2/C=C(SCC(=O)O)C(=O)c3ccccc32)cc1C | 35µM* | 5.6µM* | 35µM* | . | 25µM* | 22µM*
COc1cccc(OCCNc2cc(N3CCOCC3)ccc2[N+](=O)[O-])c1 | -13% | ? | ? | -10% | -33% | 4%
CCCCn1c(C23CC4CC(CC(C4)C2)C3)n[nH]c1=S | -10% | . | -34% | ? | 32µM* | -15%
C#CCOCCOCCOCCNc1nc(N2CCN(C(=O)[C@H](CCC(=O)O)n3cc(C(N)Cc4ccc(O)cc4)nn3)CC2)nc(N2CCN(C(=O)[C@H](Cc3ccc(O)cc3)n3cc(C(N)CC(C)C)nn3)CC2)n1 (stereo partly drawn) | . | ? | 35µM* | . | . | -1%
Cc1cccc(N/N=C2/COC(C)(C)CC2=O)c1 | 9% | 79µM* | ? | ? | -27% | -3%
SMILES | HP1b chromo inh | G9a block | BAZ2B inh | ALOX12 inh | JMJD2A Tudor inh | Sfp inh
CC(=O)Nc1c(-c2ccccc2)nc2ccc(Cl)cn12 | 14% | . | . | 0% | -6% | .
O=C(CN1C(=O)c2ccccc2S1(=O)=O)Nc1ncc([N+](=O)[O-])s1 | -23% | ? | ? | ? | 3.5µM* | .
Cc1nc(C/C(=N\N)c2ccc(O)cc2O)cs1 | 8% | 32µM* | -22% | 9% | -17% | -15%
CN(C)S(=O)(=O)c1cccc(NC(=S)N/N=C/c2cc(Br)ccc2O)c1 | -19% | . | 18µM* | 28µM* | 28µM* | 5%
COc1ccc(CNC(=O)Cc2c(C)c3ccc(OC)c(OC)c3oc2=O)cc1 | . | . | . | 7% | . | .
Cc1nnc(SCC(=O)Nc2cccc(S(=O)(=O)N3CCCCC3)c2)s1 | 13% | 10%[2.33 µM] | -3% | 4% | -11% | .
Cc1ccc(C(C)C)c(OCCCN(C)Cc2ccccc2)c1 | ? | 10µM* | ? | ? | 22µM* | -75%
O=C(c1ccccc1)N1CCN(C2CCCCC2)CC1 | ? | 7.9µM* | ? | ? | 7.1µM* | ?
CCOC(=O)C1=C(CS(=O)(=O)c2ccc(F)c(C)c2)NC(=O)NC1c1ccc(O)c(O)c1 (stereo not drawn) | 22% | 25µM* | ? | ? | -21% | -27%
CCN1C(=O)C(O)(c2c[nH]c3ccccc23)c2ccccc21 (stereo not drawn) | . | . | . | 9% | . | .
O=[N+]([O-])c1cc(Br)cc(C=Nc2ccc3c(c2)OCO3)c1O | -13% | 45µM* | 45µM* | 35µM* | ? | ?
COc1ccc(-c2nc(SCC(=O)NC3CCCC3)c(-c3ccc(OC)cc3)[nH]2)cc1 | -16% | 50µM* | ? | -9% | ? | 10%
COc1cc(/C=C/c2cccc[n+]2C)ccc1OCC(=O)Nc1ccccc1 | 9% | 45µM* | -15% | ? | -10% | -12%
Fc1ccccc1N1CCN(CCCc2ccccc2)CC1 | ? | 35µM* | ? | -23% | 22µM* | -16%
COc1ccc(C(=O)CN2CCN(S(=O)(=O)c3ccc(F)cc3)CC2)cc1 | 29% | ? | 3% | -14% | -6% | .
